Several values for one entry are separate records, joined by “and”; a condition that tells them apart may be missing. Equal entries are not always repeated. Records with an inconclusive call do not appear. A call without a number means that no potency is given here. Activity calls are given as the source filed them. Calls follow the shape of the dose curve; as a rule, active = well fitted curve in the direction sought with a large enough effect; inconclusive = small, poorly fitted or top-dose-only effect, or another doubt; inactive = no such curve, though single readings can be large; an effect the other way counts as inactive or inconclusive.
Tests used:
[1] = qHTS of pediatric cancer cell lines to identify multiple opportunities for drug repurposing: Primary screen for SK-N-MC cells (AID 1347093); also: potency is read from the fitted curve at half-maximal effect
Method in brief: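 Metabolically active cells were quantified by ATP-dependent luminescence (CellTiter-Glo, 15 min at room temperature) following 48 h treatment. Cells had been plated at 500-1,000 per well and settled for 5 h beforehand.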

[2] = qHTS of pediatric cancer cell lines to identify multiple opportunities for drug repurposing: Primary screen for BT-37 cells (AID 1347094); also: potency is read from the fitted curve at half-maximal effect
Method in brief: (§1)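 Quantitative HTS format: each compound titrated (MIPE 11 points from 0.78 nM, NPC 8 points from 0.59 nM) onto cells plated 5 hours earlier. After 48 h at 37 degrees C, CellTiter-Glo luminescence was recorded.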

[3] = qHTS of pediatric cancer cell lines to identify multiple opportunities for drug repurposing: Primary screen for NB-EBc1 cells (AID 1347095); also: potency is read from the fitted curve at half-maximal effect
Method in brief: as §1

[4] = qHTS of pediatric cancer cell lines to identify multiple opportunities for drug repurposing: Primary screen for U-2 OS cells (AID 1347096); also: nearly all actives have a fitted effect of over 50% in size; also: potency is read from the fitted curve at half-maximal effect
Method in brief: (§2)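 Viability after 48 h compound treatment at 37C, 500-1,000 cells/well, read as ATP luminescence with CellTiter-Glo. Primary screens used 11-point (MIPE, 0.78 nM-46 µM) or 8-point (NPC, 0.59 nM-46 µM) final concentrations; follow-up screens used 11-point dilutions.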

[5] = qHTS of pediatric cancer cell lines to identify multiple opportunities for drug repurposing: Primary screen for Saos-2 cells (AID 1347097); also: nearly all actives have a fitted effect of over 40% in size; also: potency is read from the fitted curve at half-maximal effect
Method in brief: as §1

[6] = qHTS of pediatric cancer cell lines to identify multiple opportunities for drug repurposing: Primary screen for SK-N-SH cells (AID 1347098); also: nearly all actives have a fitted effect of over 65% in size; also: potency is read from the fitted curve at half-maximal effect
Method in brief: (§3)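 Cells (500-1,000/well) rested 5 h, then received compounds for 48 h; metabolically active cells were measured by CellTiter-Glo luminescence. Final concentrations spanned up to 46 µM (MIPE, 11-point) or 0.59 nM-46 µM (NPC, 8-point) in primary screens, 11-point in follow-ups.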

[7] = qHTS of pediatric cancer cell lines to identify multiple opportunities for drug repurposing: Primary screen for NB1643 cells (AID 1347099); also: nearly all actives have a fitted effect of over 50% in size; also: potency is read from the fitted curve at half-maximal effect
Method in brief: as §1

[8] = qHTS of pediatric cancer cell lines to identify multiple opportunities for drug repurposing: Primary screen for LAN-5 cells (AID 1347100); also: potency is read from the fitted curve at half-maximal effect
Method in brief: as §2

[9] = qHTS of pediatric cancer cell lines to identify multiple opportunities for drug repurposing: Primary screen for BT-12 cells (AID 1347101); also: nearly all actives have a fitted effect of over 25% in size; also: potency is read from the fitted curve at half-maximal effect
Method in brief: as §3

[10] = qHTS of pediatric cancer cell lines to identify multiple opportunities for drug repurposing: Primary screen for Rh18 cells (AID 1347102); also: nearly all actives have a fitted effect of over 65% in size; also: potency is read from the fitted curve at half-maximal effect
Method in brief: as §2

[11] = qHTS of pediatric cancer cell lines to identify multiple opportunities for drug repurposing: Primary screen for OHS-50 cells (AID 1347103); also: nearly all actives have a fitted effect of over 40% in size; also: potency is read from the fitted curve at half-maximal effect
Method in brief: as §3

[12] = qHTS of pediatric cancer cell lines to identify multiple opportunities for drug repurposing: Primary screen for RD cells (AID 1347104); also: nearly all actives have a fitted effect of over 55% in size; also: potency is read from the fitted curve at half-maximal effect
Method in brief: as §1

[13] = qHTS of pediatric cancer cell lines to identify multiple opportunities for drug repurposing: Primary screen for MG 63 (6-TG R) cells (AID 1347105); also: nearly all actives have a fitted effect of over 50% in size; also: potency is read from the fitted curve at half-maximal effect
Method in brief: as §1

[14] = qHTS of pediatric cancer cell lines to identify multiple opportunities for drug repurposing: Primary screen for control Hh wild type fibroblast cells (AID 1347106);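 also: series mostly up to about 46 µM; a drop in luminescence marks cytotoxicity and a rise apparent proliferation; nearly all actives have a fitted effect of over 55% in size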
Method in brief: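 Cells (500-1,000/well) in growth media were settled 5 h at 37 degrees C, then given compounds for 48 h. Viability was read as CellTiter-Glo luminescence. Primary runs used MIPE at 11 points (0.78 nM-46 µM) and NPC at 8 points (0.59 nM-46 µM); follow-ups used 11 points.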

[15] = qHTS of pediatric cancer cell lines to identify multiple opportunities for drug repurposing: Primary screen for Rh30 cells (AID 1347107); also: series mostly up to about 46 µM; nearly all actives have a fitted effect of over 75% in size
Method in brief: as §2

[16] = qHTS of pediatric cancer cell lines to identify multiple opportunities for drug repurposing: Primary screen for Rh41 cells (AID 1347108); also: nearly all actives have a fitted effect of over 70% in size; also: potency is read from the fitted curve at half-maximal effect
Method in brief: as §1

[17] = qHTS of pediatric cancer cell lines to identify multiple opportunities for drug repurposing: Confirmatory screen for NB1643 cells (AID 1347109); also: nearly all actives have a fitted effect of over 45% in size
Method in brief: as §2

[18] = qHTS of pediatric cancer cell lines to identify multiple opportunities for drug repurposing: Confirmatory screen for A673 cells (AID 1347110);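 also: cells exposed to compound for 48 h before the viability read; nearly all actives have a fitted effect of over 65% in size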
Method in brief: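 Cells plated at 500-1,000/well were treated five hours later with multi-point dilutions up to 46 µM final. After two days, CellTiter-Glo was added and luminescence read.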

[19] = qHTS of pediatric cancer cell lines to identify multiple opportunities for drug repurposing: Confirmatory screen for LAN-5 cells (AID 1347113); also: nearly all actives have a fitted effect of over 65% in size
Method in brief: as §2

| SMILES | Potency [1] | Potency [2] | Potency [3] | Potency [4] | Potency [5] | Potency [6] | Potency [7] | Potency [8] | Potency [9] | Potency [10] | Potency [11] | Potency [12] | Potency [13] | Potency [14] | Potency [15] | Potency [16] | Potency [17] | Potency [18] | Potency [19] |
| --- | --- | --- | --- | --- | --- | --- | --- | --- | --- | --- | --- | --- | --- | --- | --- | --- | --- | --- | --- |
| Cc1[nH]c(=O)c(C#N)cc1-c1ccc2nccn2c1 | inactive | inactive | inactive | inactive | inactive | inactive | inactive | inactive | inactive | inactive | inactive | inactive | inactive | inactive | inactive |  |  |  |  |
| Cc1cc([C@@H](C)Nc2ccccc2C(=O)O)c2nc(N3CCOCC3)cc(=O)n2c1 | 0.191 µM (active) | 55.9 µM (active) | 24.1 µM (active) | inactive | 9.59 µM (active) | 9.87 µM (active) | 6.05 µM (active) | 34 µM (active) |  | 12.1 µM (active) | 2.22 µM (active) | 12.1 µM (active) | 1.71 µM (active) | inactive |  |  |  |  |  |
| O=C(O)CCc1ccc(NCc2cccc(Oc3ccccc3)c2)cc1 | inactive | inactive | inactive | inactive | inactive | inactive | inactive | inactive | inactive | inactive | inactive | inactive | inactive | inactive | inactive |  |  |  |  |
| Clc1cccc(Cl)c1NC1=NCCN1 | inactive | inactive | inactive | inactive | inactive | inactive | inactive | inactive | inactive | inactive | inactive | inactive | inactive | inactive | inactive | inactive |  |  |  |
| CS(=O)(=O)c1cccc(CNc2nc(Nc3ccc4c(c3)CCC(=O)N4)ncc2C(F)(F)F)c1 | 7.43 µM (active) | 27.3 µM (active) | 14.8 µM (active) | 18.7 µM (active) | 16.6 µM (active) | 24.1 µM (active) | 16.6 µM (active) | 3.32 µM (active) |  |  | 6.11 µM (active) | 16.6 µM (active) | 11.8 µM (active) | inactive |  |  |  |  |  |
| CC(C[N+](C)(C)C)OC(N)=O (centres undefined) | inactive | inactive | inactive | inactive | inactive | inactive | inactive | inactive | inactive | inactive | inactive | inactive | inactive | inactive | inactive | inactive |  |  |  |
| COc1ccc([C@@H]2CC(=O)c3c(O)cc(O[C@@H]4O[C@H](CO[C@@H]5O[C@@H](C)[C@H](O)[C@@H](O)[C@@H]5O)[C@@H](O)[C@H](O)[C@@H]4O)cc3O2)cc1O | 16.6 µM (active) | inactive | inactive | inactive | inactive | inactive | inactive | inactive | inactive | inactive | inactive | inactive | inactive | inactive | inactive | inactive |  |  |  |
| CCCCNc1cc(C(=O)O)cc(S(N)(=O)=O)c1Oc1ccccc1 | inactive | inactive | inactive | inactive | inactive | inactive | inactive | inactive | inactive | inactive | inactive | inactive | inactive | inactive | inactive | inactive |  |  |  |
| c1ccc([C@H]2CN3CCSC3=N2)cc1 | inactive | inactive | inactive | inactive | inactive | inactive | inactive | inactive | inactive | inactive | inactive | inactive | inactive | inactive | inactive |  |  |  |  |
| OC(CCN1CCCCC1)(c1ccccc1)C1CC2C=CC1C2 (centres undefined) | inactive | inactive | inactive | inactive | inactive | inactive | inactive | inactive | inactive | inactive | inactive | inactive | inactive | inactive | inactive |  |  |  |  |
| Cc1ccccc1C(OCCN(C)C)c1ccccc1 (centres undefined) | inactive | inactive | inactive | inactive | inactive |  | inactive | inactive | inactive | inactive |  | inactive | inactive | inactive | inactive | inactive |  |  |  |
| N[C@@H]1CONC1=O | inactive | inactive | inactive | inactive | inactive | inactive | inactive | inactive | inactive | inactive | inactive | inactive | inactive | inactive | inactive | inactive |  |  |  |
| O=c1n(CCCN2CCN(c3cccc(Cl)c3)CC2)nc2ccccn12 | inactive | inactive | inactive | inactive | inactive | inactive | inactive | inactive | inactive | inactive | inactive | inactive | inactive | inactive | inactive |  |  |  |  |
| O=C(O)COCCN1CCN(C(c2ccccc2)c2ccc(Cl)cc2)CC1 (centres undefined) | inactive | inactive | inactive | inactive | inactive | inactive | inactive | inactive | inactive | inactive | inactive | inactive | inactive | inactive | inactive |  |  |  |  |
| CC(c1cc2ccccc2s1)N(O)C(N)=O (centres undefined) | inactive | inactive | inactive | inactive | inactive | inactive | inactive | inactive | inactive | inactive | inactive | inactive | inactive | inactive | inactive | inactive |  |  |  |
| Cc1cc2c(C(C)C)c(O)c(O)c(C=O)c2c(O)c1-c1c(C)cc2c(C(C)C)c(O)c(O)c(C=O)c2c1O | 5.96 µM (active) and 9.35 µM (active) | 15.5 µM (active) and 24.3 µM (active) | 3.76 µM (active) and 2.96 µM (active) | inactive | 8.41 µM (active) and 16.6 µM (active) |  | 8.41 µM (active) and 7.43 µM (active) | 3.35 µM (active) and 11.8 µM (active) | 13.8 µM (active) and 19.3 µM (active) | 23.5 µM (active) | 11 µM (active) and 19.3 µM (active) | 26.6 µM (active) and 29.6 µM (active) | 21.1 µM (active) and 23.5 µM (active) | inactive |  | 16.8 µM (active) and 18.7 µM (active) |  |  |  |
| Oc1ccc(C2CNCCc3c2cc(O)c(O)c3Cl)cc1 (centres undefined) | inactive | inactive | inactive | inactive | inactive | inactive | inactive | inactive | inactive | inactive | inactive | inactive | inactive | inactive | inactive | inactive |  |  |  |
| CCC(C)n1ncn(-c2ccc(N3CCN(c4ccc(OC[C@H]5CO[C@](Cn6cncn6)(c6ccc(Cl)cc6Cl)O5)cc4)CC3)cc2)c1=O (some centres undefined) | 1.48 µM (active) | inactive | 1.05 µM (active) | inactive | inactive | inactive | inactive |  |  | inactive |  |  | inactive | inactive | inactive |  | inactive | inactive | inactive |
| CC(C)(C)NCC(O)c1ccc(O)c(CO)c1 (centres undefined) | inactive | inactive | inactive | inactive | inactive | inactive | inactive | inactive | inactive | inactive | inactive | inactive | inactive | inactive | inactive | inactive |  |  |  |
| O=C1CCC(N2C(=O)c3ccccc3C2=O)C(=O)N1 (centres undefined) | inactive | inactive | inactive | inactive | inactive | inactive | inactive | inactive | inactive | inactive | inactive | inactive | inactive | inactive | inactive | inactive |  |  |  |
| NC(=O)c1cnccn1 | inactive | inactive | inactive | inactive | inactive | inactive | inactive | inactive | inactive | inactive | inactive | inactive | inactive | inactive | inactive | inactive |  |  |  |
| Cc1ccc(-n2nc(C(C)(C)C)cc2NC(=O)Nc2ccc(OCCN3CCOCC3)c3ccccc23)cc1 | 0.662 µM (active) | inactive | inactive | inactive | inactive | 0.541 µM (active) |  | inactive |  | inactive |  | 26.4 µM (active) |  | inactive | inactive | inactive |  |  |  |
| NS(=O)(=O)c1cc2c(cc1Cl)NC=NS2(=O)=O | inactive | inactive | inactive | inactive | inactive | inactive | inactive | inactive | inactive | inactive | inactive | inactive | inactive | inactive | inactive |  |  |  |  |
| CC1(C)SCCN(S(=O)(=O)c2ccc(OCC#CCO)cc2)[C@@H]1C(=O)NO | inactive | inactive | inactive | inactive | inactive |  | inactive | inactive | inactive | inactive | inactive | inactive | inactive | inactive | inactive | inactive |  |  |  |
| C[C@]12CCC(=O)C=C1CC[C@@H]1[C@@H]2[C@@H](O)C[C@@]2(C)[C@H]1CC[C@]2(O)C(=O)CO | inactive | inactive | inactive | inactive | inactive | inactive | inactive | inactive | inactive | inactive | inactive | inactive | inactive | inactive | inactive |  |  |  |  |
| CNC[C@H](O)c1cccc(O)c1 | inactive | inactive | inactive | inactive | inactive | inactive | inactive | inactive | inactive | inactive | inactive | inactive | inactive | inactive | inactive |  |  |  |  |
| CC(C)NCC(O)COc1ccc(COCCOC(C)C)cc1 (centres undefined) | inactive | inactive | inactive | inactive | inactive | inactive | inactive | inactive | inactive | inactive | inactive | inactive | inactive | inactive | inactive |  |  |  |  |
